Screen size: about 16,000 compounds; about 5,100 (32%) were called active. About 25% were inconclusive and are not listed. The list shows a part of the results. A number with no mark means an inactive call. The call rests on the fitted dose curve; in most records, active means well fitted curve in the direction sought with a large enough effect; inconclusive means small, poorly fitted or top-dose-only effect, or effect the other way; inactive means no such curve, though single readings can be large or run the other way.

In general, AC50 refers to the midpoint of the concentration-response curve, whichever way the signal moves.
On the % scale 0 is the no-effect control and ±100 the full control effect.

The target in the assay is Cytochrome P450 3A4 (Homo sapiens) (UniProt P08684). In words: Cytochrome panel assay with activity outcomes. The settings on record: recombinant CYP, pro-luciferin dealkylation, luminescence, p450-cyp3a4; series mostly up to 57.1 µM; activity, negative = inhibition: at the top concentration.
Sequence of Cytochrome P450 3A4 (Homo sapiens) (P08684 whole entry, looked up): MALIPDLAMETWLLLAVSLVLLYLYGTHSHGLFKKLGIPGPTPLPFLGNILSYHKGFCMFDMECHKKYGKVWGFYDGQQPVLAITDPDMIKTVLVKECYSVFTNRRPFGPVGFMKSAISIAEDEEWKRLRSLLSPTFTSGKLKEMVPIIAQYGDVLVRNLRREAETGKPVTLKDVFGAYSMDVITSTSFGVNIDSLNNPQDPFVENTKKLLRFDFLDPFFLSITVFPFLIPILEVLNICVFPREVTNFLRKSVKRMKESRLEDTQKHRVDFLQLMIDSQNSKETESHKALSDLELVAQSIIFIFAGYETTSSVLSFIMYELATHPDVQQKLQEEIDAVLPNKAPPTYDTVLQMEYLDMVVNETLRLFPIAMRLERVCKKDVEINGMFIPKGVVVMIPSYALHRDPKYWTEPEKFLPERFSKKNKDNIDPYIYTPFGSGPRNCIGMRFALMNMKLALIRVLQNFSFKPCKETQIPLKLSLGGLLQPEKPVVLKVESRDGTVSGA
As for `CC(=O)[C@H]([C@@H](c1ccccc1)N1CCOCC1)N1CCOCC1`, the activity, negative = inhibition is -29.9% [at 11.4 µM].

For the compound `CC(O)(CS(=O)(=O)Cc1ccc(Cl)cc1)C(=O)Nc1cccc(C(F)(F)F)c1` (stereo unspecified), the AC50 is 2 µM (active). Turning to `CSc1nsc(SC)c1NC(=O)OCC1CCCO1` (stereo unspecified), the activity, negative = inhibition is -5.42% [at 11.4 µM]. As to `CCOC(=O)c1[nH]c(C(=O)O)c(CCC(=O)OC)c1C`, the “activity, negative = inhibition” value is 6.89%.

For `CCN(CC)S(=O)(=O)N1CCC(C(=O)NCc2ccc(C)cc2)CC1`, the AC50 was 11.2 µM (active). Take `C#CCN1C(C)=C(C(=O)OC)[C@@H](c2cccc([N+](=O)[O-])c2)C(C(=O)OCC)=C1C`: the AC50 is 3.16 µM (active). Turning to `Cc1cc(N)c2cc(NC(=O)Nc3ccc4nc(C)cc(N)c4c3)ccc2n1`, the activity, negative = inhibition was -7.21% [at 11.4 µM].

Take `O=C(NC1(C(F)(F)F)C(=O)Nc2c1c(=O)[nH]c(=O)n2-c1ccc(F)cc1)c1cccnc1` (stereo unspecified): the “activity, negative = inhibition” value is 10.8%.

Consider `O=C(NCCN1CCOCC1)c1nn2c(c1Cl)NC(c1ccccc1)CC2C(F)(F)F` (stereo unspecified), for which the AC50 is 7.08 µM (active).

On to `CCC(=O)O[C@H](CC(=O)O)C[N+](C)(C)C`, for which the “activity, negative = inhibition” value is -19.2%. In the case of `Cc1nc(S(=O)(=O)NC2CCCCC2)c(C#N)c(C)c1Cl`, the AC50 was 7.94 µM (active).

`Nc1ccc(-c2sc(N)nc2-c2ccccc2)cc1`: the AC50 is 10 µM (active). With `O=C(O)CC1(CC(=O)O)Nc2ccccc2SC1=O`, the activity, negative = inhibition is -8.21% [at 11.4 µM]. For the compound `CCSc1nnc(-c2ccc(Cl)cc2)c2ccccc12`, the activity, negative = inhibition was 15.9% [at 2.29 µM]. In the case of `O=C(NNC(=O)C1CCCCC1)c1cnccn1`, the activity, negative = inhibition was -0.435% [at 2.29 µM]. Regarding `CCc1c(C(=O)O)[nH]c2ccc(Br)cc12`, the “activity, negative = inhibition” value is -8.49%. For `CNc1oc(C)nc1S(=O)(=O)c1ccc(C)cc1`, the “activity, negative = inhibition” value is -16.1%.

For `Cc1cccc(NC(=S)NNC(=O)CCn2cc(C)cn2)c1`, the “activity, negative = inhibition” value is 17%. As to `COc1cccc(-c2ccc3ncnc(Nc4ccccc4)c3c2)c1`, the AC50 is 10 µM (active). On to `CCCc1c(-c2ccc(O)cc2)nn(-c2ccc(O)cc2)c1-c1ccc(O)cc1`, for which the AC50 is 2.51 µM (active). With `CCn1c2ccccc2c2nnc(NCCCO)nc21`, the activity, negative = inhibition was -11.6% [at 11.4 µM].

For the compound `CSCCC(NC=C1C(=O)OC(C)(C)OC1=O)C(=O)O` (stereo unspecified), the “activity, negative = inhibition” value is -1.78%.

For the compound `O=C(Nc1cccc(F)c1)N1CCC2(CC1)CCN(C(=O)c1cnccn1)CC2`, the “activity, negative = inhibition” value was 7.18%. With `COc1cccc(-c2csc(N3CCN(CC(=O)NNC(=O)c4ccc(Cl)cc4)CC3)n2)c1`, the AC50 was 11.2 µM (active). Turning to `C/C(CCN1CCCCc2nc(C)c(C)cc21)=N\O[C@@H](C)c1cc(-c2c(C)cc(C)cc2C)no1`, the AC50 was 3.98 µM (active).

On to `CCc1cccc2c(C=C(C#N)C#N)cn(CC(=O)N3CCCCC3)c12`, for which the “activity, negative = inhibition” value is -27.8%. Take `O=C(N/N=C/c1ccco1)c1ccc(Br)o1`: the “activity, negative = inhibition” value is -15.3%. For the compound `CC(Cc1ccccc1)C(=O)NCc1ccccn1` (stereo unspecified), the “activity, negative = inhibition” value was -42.9%. In the case of `CC(=O)NS(=O)(=O)c1ccc(NC(=O)NC2CCCCC2)cc1`, the “activity, negative = inhibition” value was -6.87%. For `CCN1CCN(c2nc3ccccc3nc2C(C#N)C(=O)OC2CCCCC2)CC1` (stereo unspecified), the half-maximal activity concentration (AC50) is 10 µM (active). In the case of `CCN(CC)CC[n+]1ccc2c(C)c3[nH]c4ccccc4c3c(C)c2c1`, the activity, negative = inhibition was -16.9% [at 11.4 µM]. With `COc1ccc(Nc2cc(C(=O)NCCCN3CCN(C)CC3)c3ccccc3n2)cc1`, the “activity, negative = inhibition” value is -29.1%.

On to `Cc1cc(C)nc(NC(=O)CCCC(=O)O)c1`, for which the “activity, negative = inhibition” value is 1.45%. Take `CCc1cc2c(=O)n(-c3ccccc3)c(=S)[nH]c2s1`: the “activity, negative = inhibition” value is -18.8%.

As for `O=C(CN1C(=O)c2ccccc2C1=O)NC1(C(=O)O)CCCC1`, the activity, negative = inhibition is -10.2% [at 11.4 µM].

In the case of `O=C(O)C1CCCCC1C(=O)Nc1cc(Cl)ccc1Cl` (stereo unspecified), the “activity, negative = inhibition” value is 16%. Take `CN(CC[C@@H](Oc1ccc(-c2ccccc2)cc1)c1ccc(F)cc1)CC(=O)O`: the “activity, negative = inhibition” value is -24.4%.

With `CN1CCc2c(cc(O)c(O)c2Cl)[C@H](c2cccc(Cl)c2)C1`, the “activity, negative = inhibition” value is 19.4%. For `COc1cccc(-c2nccc(NCc3cccnc3)n2)c1`, the AC50 is 1.26 µM (active). As for `O=C(CS(=O)(=O)c1cccc(Cl)c1)Nc1ccccc1Cl`, the AC50 was 6.31 µM (active). On to `CCC(Sc1ncccc1C(=O)O)C(=O)N1CCOCC1` (stereo unspecified), for which the “activity, negative = inhibition” value is 3.75%.

Consider `O=C(c1ccco1)N1CCC[C@@]2(CCN(c3ccncc3)C2)C1`, for which the AC50 was 1.26 µM (active). Take `Cc1cc(-c2cc(C)c(O)c(C(C)(C)C)c2)cc(C(C)(C)C)c1O`: the activity, negative = inhibition is -12.3% [at 11.4 µM].

Turning to `O=C1c2c(O)cc(O)cc2O[C@@H](c2ccc(O)c(O)c2)[C@H]1O`, the AC50 was 10 µM (active). Regarding `CSCC[C@@H]1NC(=O)C/C=C\[C@@H](C)COC(=O)[C@@H](C)COC1=O`, the activity, negative = inhibition is -21.5% [at 11.4 µM].

As for `CCOC(=O)c1sc(NC(=O)CSc2nc(C)cc(C)n2)c(C#N)c1C`, the AC50 is 10 µM (active). With `CCOc1cc(/C=N/NC(=O)COc2cccc(C)c2)ccc1OC(=O)c1cccs1`, the AC50 was 14.1 µM (active).

In the case of `O=P(O)(CCP(=O)(O)c1ccccc1)c1ccccc1`, the activity, negative = inhibition is -3.78% [at 11.4 µM].

Consider `O=C(NCC(=O)N(c1ccccc1)C(C(=O)NC1CCCC1)c1cccnc1)c1cccs1` (stereo unspecified), for which the AC50 is 2 µM (active). Consider `CCC(=O)NC(NCC1CCCO1)C(Cl)(Cl)Cl` (stereo unspecified), for which the “activity, negative = inhibition” value is -9.79%. For `COCc1nnc(NC(=O)CCN2C(=O)c3ccccc3C2=O)s1`, the “activity, negative = inhibition” value was -15.1%. With `CC(C(=O)NCc1ccc2c(c1)OCO2)N1c2cccc3cccc(c23)S1(=O)=O` (stereo unspecified), the AC50 was 0.316 µM (active). On to `CS(=O)(=O)Nc1cccc(-c2cc(NCc3ccccc3)ncn2)c1`, for which the AC50 was 15.8 µM (active). `CCN(CC)C[C@@H](O)c1ccc2ccc3ccccc3c2c1`: the activity, negative = inhibition was -25.1% [at 11.4 µM]. Consider `COC(=O)[C@@]1(Cc2ccccc2)[C@H]2c3cc(C(=O)N4CCCC4)n(Cc4ccc(C(F)(F)F)nc4)c3C[C@H]2CN1C(=O)c1ccccc1`, for which the AC50 was 3.16 µM (active). Take `CNc1nc(-c2ccoc2)nc2ccccc12`: the AC50 is 15.8 µM (active).

For `O=C(Nc1c[nH]c(=O)[nH]c1=O)Oc1ccccc1`, the activity, negative = inhibition was -22.1% [at 11.4 µM]. For the compound `Cc1ccc(C)c(-c2cc(C(=O)NCc3cccs3)c3ccccc3n2)c1`, the AC50 is 1.41 µM (active). Take `Nc1cc(-c2nn[nH]n2)ccc1F`: the AC50 result is “inactive”. With `C/C(CCN1CCc2nc(-c3ccccc3)c(-c3ccccc3)cc2C1)=N\OC[C@@H](O)COCc1ccco1`, the AC50 is 3.16 µM (active). With `Cn1c(=O)c2[nH]c([C@@H]3CC(=O)C[C@H](c4nc5c([nH]4)c(=O)n(C)c(=O)n5C)N3)nc2n(C)c1=O`, the activity, negative = inhibition was 2.95% [at 11.4 µM].

The values above are taken from PubChem BioAssay AID1851 (National Center for Advancing Translational Sciences (NCATS), 2009).
